Compound activity: PubChem, National Center for Advancing Translational Sciences (NCATS)
KCNH2 WT inh – blocks the wildtype human KCNH2 potassium channel | activity change, % at 1.84 µM | Q12809 | 340,000 tested, 0.37% active | U2OS, BacMam KCNH2, thallium flux FluxOr; hits give low values;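 active = maximum activity change below -70%; inconclusive = maximum activity change between -70% and -50%; inactive = maximum activity change above -50%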
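U2OS cells transduced with wild-type KCNH2 virus are loaded with FluxOr dye for 45 min, and thallium flux is measured in kinetic reads before and after stimulation buffer. Rate constants are normalized to DMSO controls.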
TRPV1 agonist – agonists of human vanilloid receptor 1 (TRPV1). Q8NER1. TRPV1-expressing cells, Fluo-8 calcium influx, agonist mode. activation, % at 8.33 µM. 320,000 tested, 0.19% active. AID 540275; in the data active = activation above about 80%; inconclusive = between about 30% and that limit
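TRPV1-expressing cells were cultured overnight at 35.5C and loaded with Fluo-8 calcium dye for 40 to 90 min at room temperature. After a 10 s baseline, compound was added and calcium influx was read kinetically for 3 min (ex 480/em 520 nm).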
TRPV1 PAM – enhances activation of the human vanilloid receptor TRPV1. Q8NER1. TRPV1-expressing cells, Fluo-8 calcium influx, capsaicin EC20 potentiation. potentiation, % at 8.33 µM. 320,000 tested, 0.02% active. AID 540277; in the data active = potentiation above about 80%; inconclusive = between about 30% and that limit
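TRPV1-expressing cells were cultured overnight at 35.5C and loaded with Fluo-8 calcium dye for 40 to 90 min at room temperature. After a 10 s baseline, compound was added and calcium influx was read kinetically for 3 min (ex 480/em 520 nm).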
KCNH2 3.1 inh – blocks the human KCNH2 3.1 channel isoform; U2OS KCNH2 3.1, thallium flux FluxOr; hits give low values; activity change, % (tested at about 1.8 µM); 340,000 tested, 0.95% active; AID 720553;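 active = maximum activity change below -70%; inconclusive = maximum activity change from -70% to -50%; inactive = maximum activity change above -50%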;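 also: thallium influx rate constant from kinetic fluorescence after stimulation buffer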
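Channel expression came from 3.1 mutant virus (1.77 x 10^8 /mL) applied to suspended U2OS cells for 4 h. Flux was tracked with FluxOr dye plus Red40 quencher, and kinetic rate constants normalized to controls.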
Large screens that a line does not name were inactive. A selection: hits, their analogues and other compounds. The true share with any hit is near 1.2%.

COc1ccc(CCNC(=O)c2ccc(CS(=O)(=O)Cc3ccc(C)cc3)o2)cc1OC	none (no result: TRPV1 agonist, TRPV1 PAM)
c1ccc(CCN(Cc2ccccc2)C2CCN(C3CCCC3)CC2)cc1	KCNH2 3.1 inh -88
COc1cccc(CN(C)C(=O)c2ccccc2Sc2ccccc2C#N)c1	KCNH2 3.1 inh -93
CSc1nc2ccc(NC(=O)CSc3nnc(N)s3)cc2s1	KCNH2 3.1 inh -91
CC(C)(C)c1ccc(C(=O)NCCC(=O)NNC(=O)COc2ccc(F)cc2)cc1	none (no result: TRPV1 agonist, TRPV1 PAM)
CCC(Sc1nc2cc3c(cc2c(=O)n1Cc1ccco1)OCO3)C(=O)Nc1cccc(OC)c1 (stereo unspecified)	KCNH2 WT inh inconclusive, TRPV1 agonist inconclusive, KCNH2 3.1 inh -87.5
COc1ccc(N2CCN(CCCNC(=O)c3cc4sccc4n3C)CC2)cc1	KCNH2 WT inh -109, KCNH2 3.1 inh -94
c1ccc(-c2nc3nonc3c3nc4ccccc4n23)cc1	KCNH2 3.1 inh -80
N#CCC(=O)N/N=C/c1ccc(Cl)cc1	KCNH2 3.1 inh -73
COc1cccc(N2CCN(c3nc(C)cc(=O)[nH]3)CC2)c1	TRPV1 agonist 97
C=CCOc1ccc(/C=N/NC(=O)CC(=O)NC2CCCCC2)cc1	none
Cc1nc(N2CCOCC2)c2c(C)c(C(=O)Nc3ccccc3C(F)(F)F)sc2n1	TRPV1 agonist 91
CN(C)CCCN(C(=O)c1ccc2c(c1)CCCC2)c1nc2ccc(F)cc2s1	KCNH2 WT inh inconclusive, KCNH2 3.1 inh -72
O=C(NC12CC3CC(CC(C3)C1)C2)c1ccc(S(=O)(=O)N2CCOCC2)cc1	TRPV1 agonist inconclusive, KCNH2 3.1 inh -109
O=C(Nc1cccc2cccnc12)OCc1ccccc1	none (no result: KCNH2 WT inh, KCNH2 3.1 inh)
Cc1nc(N2CCN(c3ccccn3)CC2)c2c(C)c(C(=O)Nc3ccc(F)cc3Cl)sc2n1	KCNH2 3.1 inh -88
Cc1c(NC(=S)NC(=O)c2ccc(COc3ccccc3)cc2)cccc1C(=O)O	KCNH2 WT inh -231
COc1ccc([C@H]2CC(=O)C=C(c3cccc(Br)c3)C2)cc1	TRPV1 agonist inconclusive
O=c1[nH]cnc2ccsc12	none
Cc1cc(C)c2c(CN3CCCCC3)cc(=O)oc2c1	none
CC[N+](CC)(CC)CC(=O)Nc1ccc(SC(F)F)cc1	none
CC(=O)Nc1ccc(S(=O)(=O)N2CCC(c3nnc(-c4ccc(C)cc4)o3)CC2)cc1	KCNH2 3.1 inh -137
CC1CCN(S(=O)(=O)c2cc(C(=O)N3CCN(c4ccccc4)CC3)ccc2Br)CC1	none (no result: TRPV1 agonist, TRPV1 PAM)
CCOC(=O)C1CCCN(C(=O)Nc2ccccc2)C1 (stereo unspecified)	KCNH2 3.1 inh -73
c1ccc(-c2nc3ccccc3c3nc4ccccc4n23)cc1	none
COc1ccc(C(=O)COC(=O)c2cc(=O)[nH]c3ccccc23)c(OC)c1	none
FC(F)(F)c1cc(-c2ccco2)nc(-n2nc(C(F)(F)F)cc2C2CC2)n1	KCNH2 3.1 inh -143
CCN1C(=O)N[C@@H](c2cccc(C(F)(F)F)c2)[C@@H](C(=O)OC)[C@H]1C	none (no result: TRPV1 agonist, TRPV1 PAM)
CCOc1ccc2[nH]c(=O)c(CN(CCO)C(=O)CC)cc2c1	none
NC(=O)[C@H]1CC2(CC(c3cccc(NC(=O)COc4ccc(Cl)cc4)c3)=NO2)CN1C(=O)c1ccc(Cl)cc1 (stereo partly specified)	KCNH2 3.1 inh -91
COc1ccc(/C=N/NC(=O)c2ccc(Cl)c(S(N)(=O)=O)c2)cc1OCC(N)=O	none
CCn1cc(C(=O)O)c(=O)c2cnc(N3CCN(C(=S)NC(=O)c4ccccc4Cl)CC3)nc21	none (no result: TRPV1 agonist, TRPV1 PAM)
CCn1c(/C=C/N(C(C)=O)c2ccccc2)[n+](CCCS(=O)(=O)[O-])c2cc(Cl)c(Cl)cc21	none
Cc1cccc(NC(=O)c2cc(S(=O)(=O)N3CCCC3)cn2C)c1	none
CCOC(=O)CN1C(=O)C(=O)N(Cc2ccccc2F)C1=O	none
CCn1ncc(CN2CCC(C(=O)Nc3cccc(-c4cccc(F)c4)c3)CC2)c1C	KCNH2 WT inh -116.5, TRPV1 PAM inconclusive, KCNH2 3.1 inh -96.5
Cc1cc(NCCCn2ccnc2)n2ncc(-c3ccc(Cl)cc3)c2n1	KCNH2 3.1 inh -73
O=C(Cn1c(=O)oc2ccccc21)N1CCOCC1	none (no result: KCNH2 WT inh)
COc1ccc(C[C@H]2CN3C(=NC[C@H]3Cc3ccccc3)N2CCNC(=O)CCC2CCCCC2)cc1	KCNH2 WT inh -107.2, KCNH2 3.1 inh inconclusive
CSc1nc(N)nc2c1ncn2CC(=O)N1CCN(c2ccccn2)CC1	none (no result: TRPV1 agonist, TRPV1 PAM)
COc1ccc(-c2coc3cc(O[C@@H]4O[C@H](CO)[C@@H](O)[C@H](O)[C@H]4O)ccc3c2=O)cc1	KCNH2 3.1 inh -151 (no result: TRPV1 agonist, TRPV1 PAM)
COc1ccc(-c2nc(-c3ccc(NC(=O)c4ccncc4)cc3)no2)cc1OC	none
CCN(CC(=O)NCCc1ccc(S(N)(=O)=O)cc1)Cc1ccccc1	KCNH2 3.1 inh -74.4
CCOC(=O)C1CCCN(CC(O)COC(c2ccccc2)c2ccccc2)C1 (stereo unspecified)	KCNH2 WT inh -77, KCNH2 3.1 inh -96
CC(Sc1ncnc2ccccc12)C(=O)Nc1ccc2c(c1)OCO2 (stereo unspecified)	none
COc1ccc(/C=C(/NC(=O)c2ccc([N+](=O)[O-])cc2)C(=O)NCCCN(C)C)cc1	KCNH2 WT inh -84, KCNH2 3.1 inh inconclusive
CN(c1ccc(-c2csc(NC(=O)CCCc3nc4ccccc4c(=O)[nH]3)n2)cc1)S(C)(=O)=O	none (no result: TRPV1 agonist, TRPV1 PAM)
CC(=O)c1ccc(OCc2cc(C(=O)NCCc3ccc(Cl)cc3)no2)cc1	none
CC1C/C(=C/c2cccn2C)C(=O)/C(=C/c2cccn2C)C1 (stereo unspecified)	TRPV1 agonist 100
O=C(CCCCC(=O)NN=Cc1ccc(Cl)cc1)NN=Cc1ccc(Cl)cc1	none (no result: TRPV1 agonist, TRPV1 PAM)
O=C(NCCN1CCCC1)c1cccc(Cl)c1	none
CCOC(=O)N1CCc2c(sc(NC(=O)CN3CCOCC3)c2C(=O)Nc2ccccc2)C1	none
Cc1ccc(CNS(=O)(=O)c2ccc(-n3cnnn3)c(C)c2)cc1	none
COc1cccc(CC2(CO)CCCN(Cc3cc(F)ccc3-n3cccn3)C2)c1 (stereo unspecified)	KCNH2 WT inh inconclusive, KCNH2 3.1 inh -104.6
Cc1ccccc1C(=O)NNC(=O)C(C)N1C(=O)c2ccccc2C1=O (stereo unspecified)	KCNH2 3.1 inh -73.0
COC(=O)CSc1nnc(CNS(=O)(=O)c2ccc(C)cc2)n1C	KCNH2 WT inh -252.9
CN(C)CCNC(=O)/C(=C/c1ccc(-c2ccc(Cl)cc2)o1)NC(=O)c1ccccc1	KCNH2 3.1 inh -91
COc1ccccc1-c1cn[nH]c1-c1ccc(O)cc1O	KCNH2 3.1 inh -116
O=[N+]([O-])c1ccc(N2CCN(C(=S)NC3CCCCC3)CC2)cc1	KCNH2 3.1 inh -72.0
O=C(c1ccc(Cl)cc1)N1CCC(O)(CSc2ccc(Cl)cc2)CC1	KCNH2 3.1 inh -89 (no result: TRPV1 agonist, TRPV1 PAM)
COc1cccc(C(=O)NCCCN2CCN(CCCNC(=O)c3cccc(OC)c3)CC2)c1	KCNH2 WT inh inconclusive, KCNH2 3.1 inh -76
COc1ccc(/C=C(\NC(=O)c2ccc([N+](=O)[O-])cc2)C(=O)NCCCN2CCOCC2)cc1	KCNH2 3.1 inh inconclusive
